Results: the supplement of paper PMC11732987, “Enantioselective OTUD7B fragment discovery through chemoproteomics screening and high-throughput optimisation” (Communications Chemistry, 2025)

Experiments:
Experiment in all cases: log2 ratio of Biotin-Ahx-Ub-VS probe labelling (fragment/DMSO); higher = less target engagement (more negative = stronger competition), active = hit call of the paper (q ≤ 0.05, log2 ratio ≤ -1)
Conditions in all cases: compound concentration: 200 uM; treatment time: 3 h
[1] = biological target: USP34 (UniProt Q70CQ2)
USP34, sequence (Q70CQ2 whole entry, the tested form may be a part): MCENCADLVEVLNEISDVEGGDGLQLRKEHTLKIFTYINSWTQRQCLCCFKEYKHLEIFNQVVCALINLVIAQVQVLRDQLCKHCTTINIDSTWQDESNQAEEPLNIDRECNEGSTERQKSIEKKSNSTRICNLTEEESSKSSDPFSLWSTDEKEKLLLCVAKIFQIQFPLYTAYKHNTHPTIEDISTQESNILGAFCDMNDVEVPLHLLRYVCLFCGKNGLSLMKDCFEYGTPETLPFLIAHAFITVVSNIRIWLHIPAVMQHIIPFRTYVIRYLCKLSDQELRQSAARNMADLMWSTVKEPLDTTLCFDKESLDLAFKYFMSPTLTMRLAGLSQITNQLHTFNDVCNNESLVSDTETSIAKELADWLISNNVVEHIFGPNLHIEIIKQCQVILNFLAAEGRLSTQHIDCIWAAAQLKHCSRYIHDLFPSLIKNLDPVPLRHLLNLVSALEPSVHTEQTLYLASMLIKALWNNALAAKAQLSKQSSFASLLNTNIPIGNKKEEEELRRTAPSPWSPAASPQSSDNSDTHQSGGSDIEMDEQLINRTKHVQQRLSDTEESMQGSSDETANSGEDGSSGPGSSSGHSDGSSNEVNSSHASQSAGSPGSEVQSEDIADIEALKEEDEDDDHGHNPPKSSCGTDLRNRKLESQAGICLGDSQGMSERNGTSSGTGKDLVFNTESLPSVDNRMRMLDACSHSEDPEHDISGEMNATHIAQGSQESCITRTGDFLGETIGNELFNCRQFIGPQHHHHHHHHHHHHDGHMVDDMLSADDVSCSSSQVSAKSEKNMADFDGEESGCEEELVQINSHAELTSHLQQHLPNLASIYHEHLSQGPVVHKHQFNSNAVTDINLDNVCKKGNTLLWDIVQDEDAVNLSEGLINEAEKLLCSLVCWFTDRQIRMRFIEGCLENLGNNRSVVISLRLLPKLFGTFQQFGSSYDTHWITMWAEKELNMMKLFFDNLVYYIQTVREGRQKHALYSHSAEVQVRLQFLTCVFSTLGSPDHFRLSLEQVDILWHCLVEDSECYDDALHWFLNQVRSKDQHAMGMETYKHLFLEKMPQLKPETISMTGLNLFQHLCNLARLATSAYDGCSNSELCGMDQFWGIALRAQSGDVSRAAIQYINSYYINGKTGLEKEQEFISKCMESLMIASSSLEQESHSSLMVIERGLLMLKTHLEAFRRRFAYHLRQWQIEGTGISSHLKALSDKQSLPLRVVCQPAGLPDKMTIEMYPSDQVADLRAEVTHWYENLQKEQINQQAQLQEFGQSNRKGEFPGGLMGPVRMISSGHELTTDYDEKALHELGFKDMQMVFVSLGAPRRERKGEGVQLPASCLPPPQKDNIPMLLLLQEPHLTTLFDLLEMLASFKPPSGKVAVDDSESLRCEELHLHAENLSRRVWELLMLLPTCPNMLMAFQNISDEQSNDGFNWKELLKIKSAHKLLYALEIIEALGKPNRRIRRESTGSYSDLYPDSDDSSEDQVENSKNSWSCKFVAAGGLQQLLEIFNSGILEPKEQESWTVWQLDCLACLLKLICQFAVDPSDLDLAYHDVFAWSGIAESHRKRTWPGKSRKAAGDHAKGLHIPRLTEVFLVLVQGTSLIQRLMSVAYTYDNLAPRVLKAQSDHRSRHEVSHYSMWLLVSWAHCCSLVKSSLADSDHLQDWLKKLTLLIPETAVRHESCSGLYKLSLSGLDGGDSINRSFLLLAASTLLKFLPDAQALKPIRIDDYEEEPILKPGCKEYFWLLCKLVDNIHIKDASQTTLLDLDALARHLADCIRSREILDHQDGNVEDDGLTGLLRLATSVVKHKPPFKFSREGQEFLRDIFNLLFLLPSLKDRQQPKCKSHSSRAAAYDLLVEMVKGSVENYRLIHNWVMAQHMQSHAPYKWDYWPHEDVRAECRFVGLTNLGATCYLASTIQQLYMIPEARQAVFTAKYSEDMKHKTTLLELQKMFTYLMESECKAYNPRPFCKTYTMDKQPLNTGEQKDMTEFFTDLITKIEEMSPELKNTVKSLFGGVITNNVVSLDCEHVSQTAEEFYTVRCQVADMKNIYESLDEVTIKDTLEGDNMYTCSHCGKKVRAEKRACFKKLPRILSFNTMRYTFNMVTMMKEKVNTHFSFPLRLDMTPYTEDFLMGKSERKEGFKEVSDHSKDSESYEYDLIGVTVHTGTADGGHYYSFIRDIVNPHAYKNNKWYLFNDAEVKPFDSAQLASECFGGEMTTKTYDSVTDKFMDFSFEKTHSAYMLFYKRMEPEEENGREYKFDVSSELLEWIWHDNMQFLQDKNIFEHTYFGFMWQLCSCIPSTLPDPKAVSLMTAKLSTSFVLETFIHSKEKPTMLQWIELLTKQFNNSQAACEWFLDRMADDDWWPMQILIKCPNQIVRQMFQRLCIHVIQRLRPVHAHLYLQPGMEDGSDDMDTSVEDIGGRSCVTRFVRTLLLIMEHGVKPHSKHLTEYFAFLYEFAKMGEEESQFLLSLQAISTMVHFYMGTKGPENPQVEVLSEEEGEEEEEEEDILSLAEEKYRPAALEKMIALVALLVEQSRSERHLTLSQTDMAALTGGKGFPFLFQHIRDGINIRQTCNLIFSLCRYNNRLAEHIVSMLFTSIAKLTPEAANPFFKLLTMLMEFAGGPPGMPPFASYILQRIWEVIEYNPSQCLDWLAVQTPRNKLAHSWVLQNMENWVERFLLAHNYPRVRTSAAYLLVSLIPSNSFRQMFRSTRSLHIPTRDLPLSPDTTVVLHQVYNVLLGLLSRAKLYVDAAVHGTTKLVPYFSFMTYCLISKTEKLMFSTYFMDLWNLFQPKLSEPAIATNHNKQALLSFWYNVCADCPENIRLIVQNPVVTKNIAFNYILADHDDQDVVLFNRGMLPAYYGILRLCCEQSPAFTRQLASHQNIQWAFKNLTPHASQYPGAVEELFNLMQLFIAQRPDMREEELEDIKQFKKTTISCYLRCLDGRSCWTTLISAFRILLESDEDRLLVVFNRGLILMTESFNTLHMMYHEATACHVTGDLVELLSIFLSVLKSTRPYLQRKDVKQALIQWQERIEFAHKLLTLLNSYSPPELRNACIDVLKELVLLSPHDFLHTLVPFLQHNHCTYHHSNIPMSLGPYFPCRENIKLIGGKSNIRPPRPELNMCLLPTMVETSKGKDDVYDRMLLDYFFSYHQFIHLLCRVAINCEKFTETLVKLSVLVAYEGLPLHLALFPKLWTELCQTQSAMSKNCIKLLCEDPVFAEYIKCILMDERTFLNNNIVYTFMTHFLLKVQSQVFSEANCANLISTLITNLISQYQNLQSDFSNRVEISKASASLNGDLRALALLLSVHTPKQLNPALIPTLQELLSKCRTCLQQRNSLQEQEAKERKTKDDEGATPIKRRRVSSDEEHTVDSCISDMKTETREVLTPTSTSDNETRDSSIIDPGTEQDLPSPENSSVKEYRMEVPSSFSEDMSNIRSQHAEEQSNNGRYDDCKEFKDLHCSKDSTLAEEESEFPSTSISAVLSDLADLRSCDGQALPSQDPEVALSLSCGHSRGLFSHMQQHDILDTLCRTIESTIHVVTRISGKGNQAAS
Outline: (§1)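 Average log2 ratios of fragment over vehicle were obtained by unpaired t-test from global-median-normalised Spectronaut label-free quantities. Proteins with ≥2 unique peptides were included. HEK293T lysate (495 µg per sample) was treated in triplicate with fragment at 200 µM or vehicle for 3 h, then with Biotin-Ahx-Ub-VS at 0.5 µM final for 1 h, and labelled DUBs were NeutrAvidin-enriched and run by diaPASEF LC-MS/MS.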

[2] = biological target: T1, USP36 (UniProt Q9P275)
T1 sequence (whole entry): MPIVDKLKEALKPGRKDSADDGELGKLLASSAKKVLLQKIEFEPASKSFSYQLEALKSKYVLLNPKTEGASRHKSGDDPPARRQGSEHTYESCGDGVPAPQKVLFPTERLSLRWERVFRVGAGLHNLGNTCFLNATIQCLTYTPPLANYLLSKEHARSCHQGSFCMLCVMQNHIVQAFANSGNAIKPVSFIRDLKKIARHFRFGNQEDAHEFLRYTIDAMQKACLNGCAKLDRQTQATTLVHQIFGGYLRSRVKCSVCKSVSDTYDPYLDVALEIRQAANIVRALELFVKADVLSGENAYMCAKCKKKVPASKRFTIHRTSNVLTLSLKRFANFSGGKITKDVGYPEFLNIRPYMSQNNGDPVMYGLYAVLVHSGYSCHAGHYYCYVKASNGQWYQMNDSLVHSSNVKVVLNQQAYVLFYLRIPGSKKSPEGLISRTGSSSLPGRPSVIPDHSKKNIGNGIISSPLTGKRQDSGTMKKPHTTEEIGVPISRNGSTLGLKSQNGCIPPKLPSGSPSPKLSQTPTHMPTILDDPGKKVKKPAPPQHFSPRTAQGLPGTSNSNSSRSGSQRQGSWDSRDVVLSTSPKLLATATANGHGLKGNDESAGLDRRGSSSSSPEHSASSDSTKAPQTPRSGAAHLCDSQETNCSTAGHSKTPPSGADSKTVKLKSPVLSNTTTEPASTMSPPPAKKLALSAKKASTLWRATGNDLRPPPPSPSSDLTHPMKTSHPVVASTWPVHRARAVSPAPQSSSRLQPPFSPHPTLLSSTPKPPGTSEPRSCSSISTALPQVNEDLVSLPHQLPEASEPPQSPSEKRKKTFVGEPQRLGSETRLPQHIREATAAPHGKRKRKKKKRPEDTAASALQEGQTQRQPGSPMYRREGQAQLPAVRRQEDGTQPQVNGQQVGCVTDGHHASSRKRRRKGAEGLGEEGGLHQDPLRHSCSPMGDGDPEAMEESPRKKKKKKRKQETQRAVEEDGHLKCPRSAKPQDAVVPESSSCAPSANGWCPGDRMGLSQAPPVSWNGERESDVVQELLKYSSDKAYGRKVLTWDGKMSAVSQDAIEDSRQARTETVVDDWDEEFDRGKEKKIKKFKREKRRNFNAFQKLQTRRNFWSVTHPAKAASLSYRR
Outline: as §1

[3] = biological target: T2, USP38 (UniProt Q8NB14)
T2 sequence (whole entry): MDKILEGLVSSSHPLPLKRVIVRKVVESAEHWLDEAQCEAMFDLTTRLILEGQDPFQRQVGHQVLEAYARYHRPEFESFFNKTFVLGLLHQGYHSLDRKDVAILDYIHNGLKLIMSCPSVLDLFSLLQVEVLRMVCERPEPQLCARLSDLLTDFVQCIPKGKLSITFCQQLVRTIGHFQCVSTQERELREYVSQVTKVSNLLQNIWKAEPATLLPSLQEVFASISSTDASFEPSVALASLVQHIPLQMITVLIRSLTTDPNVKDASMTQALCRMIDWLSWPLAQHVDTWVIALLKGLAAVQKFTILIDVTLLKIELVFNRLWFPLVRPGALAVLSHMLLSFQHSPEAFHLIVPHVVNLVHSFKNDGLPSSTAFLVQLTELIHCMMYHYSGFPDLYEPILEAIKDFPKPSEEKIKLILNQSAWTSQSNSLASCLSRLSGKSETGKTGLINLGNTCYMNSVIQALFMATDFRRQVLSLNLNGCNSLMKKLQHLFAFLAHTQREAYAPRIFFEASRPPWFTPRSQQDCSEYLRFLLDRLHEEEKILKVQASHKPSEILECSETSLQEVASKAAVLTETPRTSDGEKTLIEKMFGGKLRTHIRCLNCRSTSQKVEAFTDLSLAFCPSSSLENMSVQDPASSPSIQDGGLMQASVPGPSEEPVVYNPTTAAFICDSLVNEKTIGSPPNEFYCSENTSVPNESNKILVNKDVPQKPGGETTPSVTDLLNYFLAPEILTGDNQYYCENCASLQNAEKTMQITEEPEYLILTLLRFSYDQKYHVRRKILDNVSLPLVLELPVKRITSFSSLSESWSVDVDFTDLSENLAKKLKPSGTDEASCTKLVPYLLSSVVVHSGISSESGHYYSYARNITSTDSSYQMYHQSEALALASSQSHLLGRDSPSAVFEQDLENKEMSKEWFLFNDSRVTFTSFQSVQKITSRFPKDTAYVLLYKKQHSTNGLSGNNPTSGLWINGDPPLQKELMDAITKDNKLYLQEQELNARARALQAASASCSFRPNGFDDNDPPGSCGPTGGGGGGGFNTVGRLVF
Outline: as §1

[4] = biological target: T3, USP39 (UniProt Q53GS9)
T3 sequence (whole entry): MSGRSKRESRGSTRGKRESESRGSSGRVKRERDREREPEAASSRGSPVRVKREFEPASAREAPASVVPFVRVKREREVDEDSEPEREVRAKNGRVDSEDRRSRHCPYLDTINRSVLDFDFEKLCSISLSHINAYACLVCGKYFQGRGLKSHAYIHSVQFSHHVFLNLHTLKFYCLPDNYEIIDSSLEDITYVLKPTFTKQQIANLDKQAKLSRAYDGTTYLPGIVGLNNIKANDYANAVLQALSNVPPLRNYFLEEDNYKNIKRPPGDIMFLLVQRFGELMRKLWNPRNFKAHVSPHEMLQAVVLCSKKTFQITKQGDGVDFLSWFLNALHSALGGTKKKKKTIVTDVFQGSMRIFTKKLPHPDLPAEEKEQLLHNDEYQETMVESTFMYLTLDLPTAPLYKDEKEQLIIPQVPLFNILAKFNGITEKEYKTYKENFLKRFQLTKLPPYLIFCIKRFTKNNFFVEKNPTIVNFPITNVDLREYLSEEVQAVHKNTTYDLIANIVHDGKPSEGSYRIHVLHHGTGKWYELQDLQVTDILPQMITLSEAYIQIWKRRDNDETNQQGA
Outline: as §1

[5] = biological target: T4, USP4 (UniProt Q13107)
T4 sequence (whole entry): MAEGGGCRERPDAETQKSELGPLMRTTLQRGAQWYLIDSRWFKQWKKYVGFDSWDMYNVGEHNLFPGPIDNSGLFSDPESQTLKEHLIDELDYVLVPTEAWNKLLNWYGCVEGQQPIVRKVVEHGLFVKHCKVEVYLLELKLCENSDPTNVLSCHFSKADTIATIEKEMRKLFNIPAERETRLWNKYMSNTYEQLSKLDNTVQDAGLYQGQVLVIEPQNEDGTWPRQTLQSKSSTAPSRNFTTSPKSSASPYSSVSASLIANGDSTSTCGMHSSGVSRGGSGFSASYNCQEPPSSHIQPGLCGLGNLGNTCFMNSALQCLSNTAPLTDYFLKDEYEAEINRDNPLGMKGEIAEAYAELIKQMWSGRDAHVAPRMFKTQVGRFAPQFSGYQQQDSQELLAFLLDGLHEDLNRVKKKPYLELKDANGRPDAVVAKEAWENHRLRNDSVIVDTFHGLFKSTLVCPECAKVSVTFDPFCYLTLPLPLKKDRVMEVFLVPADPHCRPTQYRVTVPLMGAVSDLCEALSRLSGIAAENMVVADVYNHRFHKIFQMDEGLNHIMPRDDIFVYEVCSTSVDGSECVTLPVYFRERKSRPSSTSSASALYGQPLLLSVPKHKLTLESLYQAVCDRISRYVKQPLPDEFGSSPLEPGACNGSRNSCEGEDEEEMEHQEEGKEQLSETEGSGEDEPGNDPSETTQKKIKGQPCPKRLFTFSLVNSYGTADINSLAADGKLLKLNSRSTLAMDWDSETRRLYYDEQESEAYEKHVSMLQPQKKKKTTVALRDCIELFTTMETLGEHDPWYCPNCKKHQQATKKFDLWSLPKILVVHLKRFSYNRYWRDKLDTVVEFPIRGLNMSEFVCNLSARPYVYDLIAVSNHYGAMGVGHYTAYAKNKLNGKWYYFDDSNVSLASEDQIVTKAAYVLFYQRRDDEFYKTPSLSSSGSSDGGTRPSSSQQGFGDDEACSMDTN
Outline: as §1

Measured: log2 ratio of Biotin-Ahx-Ub-VS probe labelling

Cc1cc(C(=O)NC2CCN(C(=O)CCl)CC2)no1
inactive: [1] -0.22 | [2] -0.0502 | [3] 0.122 | [4] 0.0572 | [5] -0.111
